In the library only some 1.7% were active in any assay of this set; here they are far more common.
TRHR PAM = TRH receptor (human) allosteric enhancement; TRHR cells, fluo-8 calcium fluorescence, EC20 TRH enhancement; P34981; enhancement, % at 2 µM; 0.66% of 360,000 active; in the data active = enhancement above about 30%; note: 0% is about no effect
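TRHR-expressing cells loaded with fluo-8 calcium dye were read kinetically (ex 480/em 530) during compound addition, then stimulated with an EC20 of TRH (10 nM final). Enhancement of the Gq-mediated intracellular calcium response was scored.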
TRPML1 inh = human mucolipin-1 channel inhibition; Q9GZU1; TRPML1-inducible cells, Ca2+ dye fluorescence, FDSS; hits give low values; inhibition of EC80 agonist-evoked calcium signal; activity change, negative = inhibition, % (concentration not given with the values); 0.02% of 390,000 active; in the data active = activity change below about -50%; inconclusive = between about -30% and that limit;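 note: stimulus is agonist 54-4 at its EC80 concentration; % is set by controls: 0 for no effect and ±100 for the full control effect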
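Calcium fluorescence in TRPML1-DL cells induced overnight with Tet: a 110 s read after compound pin addition, then a 110 s antagonist read after challenge with 54-4 at 4 uM final (EC80).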
KCNH2 3.1 inh = KCNH2 3.1 (human) potassium channel inhibition. U2OS KCNH2 3.1, thallium flux FluxOr; hits give low values. activity change, % (tested at about 1.8 µM). 0.95% of 340,000 active;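 active = maximum activity change below -70%; inconclusive = maximum activity change from -70% to -50%; inactive = maximum activity change above -50%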;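 note: thallium influx rate constant from kinetic fluorescence after stimulation buffer; % is set by controls: 0 for no effect and ±100 for the full control effect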
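FluxOr-based Tl+ influx in U2OS cells transduced with KCNH2 3.1 virus; rate constants normalized to DMSO controls.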
TRPML1 agonist = human mucolipin-1 channel agonism; activation, % (concentration not given with the values); 0.12% of 410,000 active; Q9GZU1; AID 624414; TRPML1-expressing cells, Ca2+ dye fluorescence, FDSS; in the data active = activation above about 50%; inconclusive = mostly about 30% to 49%; note: 0% is about no effect
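Kinetic FDSS Ca2+ read in Tet-induced TRPML1-DL cells (ABD Ca8 dye plus quencher, 45-90 min RT loading): baseline, then compound, then 110 s agonist window; EC80 agonist 54-4 at 4uM final added afterwards for a 110 s antagonist window.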
hERG WT inh = KCNH2 (human, wildtype) channel inhibition. Q12809. U2OS, BacMam KCNH2, thallium flux FluxOr; hits give low values. activity change, % at 1.84 µM. 0.37% of 340,000 active;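 active = maximum activity change below -70%; inconclusive = maximum activity change between -70% and -50%; inactive = maximum activity change above -50%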; note: % is set by controls: 0 for no effect and ±100 for the full control effect
Target sequence (Q12809 whole entry, looked up): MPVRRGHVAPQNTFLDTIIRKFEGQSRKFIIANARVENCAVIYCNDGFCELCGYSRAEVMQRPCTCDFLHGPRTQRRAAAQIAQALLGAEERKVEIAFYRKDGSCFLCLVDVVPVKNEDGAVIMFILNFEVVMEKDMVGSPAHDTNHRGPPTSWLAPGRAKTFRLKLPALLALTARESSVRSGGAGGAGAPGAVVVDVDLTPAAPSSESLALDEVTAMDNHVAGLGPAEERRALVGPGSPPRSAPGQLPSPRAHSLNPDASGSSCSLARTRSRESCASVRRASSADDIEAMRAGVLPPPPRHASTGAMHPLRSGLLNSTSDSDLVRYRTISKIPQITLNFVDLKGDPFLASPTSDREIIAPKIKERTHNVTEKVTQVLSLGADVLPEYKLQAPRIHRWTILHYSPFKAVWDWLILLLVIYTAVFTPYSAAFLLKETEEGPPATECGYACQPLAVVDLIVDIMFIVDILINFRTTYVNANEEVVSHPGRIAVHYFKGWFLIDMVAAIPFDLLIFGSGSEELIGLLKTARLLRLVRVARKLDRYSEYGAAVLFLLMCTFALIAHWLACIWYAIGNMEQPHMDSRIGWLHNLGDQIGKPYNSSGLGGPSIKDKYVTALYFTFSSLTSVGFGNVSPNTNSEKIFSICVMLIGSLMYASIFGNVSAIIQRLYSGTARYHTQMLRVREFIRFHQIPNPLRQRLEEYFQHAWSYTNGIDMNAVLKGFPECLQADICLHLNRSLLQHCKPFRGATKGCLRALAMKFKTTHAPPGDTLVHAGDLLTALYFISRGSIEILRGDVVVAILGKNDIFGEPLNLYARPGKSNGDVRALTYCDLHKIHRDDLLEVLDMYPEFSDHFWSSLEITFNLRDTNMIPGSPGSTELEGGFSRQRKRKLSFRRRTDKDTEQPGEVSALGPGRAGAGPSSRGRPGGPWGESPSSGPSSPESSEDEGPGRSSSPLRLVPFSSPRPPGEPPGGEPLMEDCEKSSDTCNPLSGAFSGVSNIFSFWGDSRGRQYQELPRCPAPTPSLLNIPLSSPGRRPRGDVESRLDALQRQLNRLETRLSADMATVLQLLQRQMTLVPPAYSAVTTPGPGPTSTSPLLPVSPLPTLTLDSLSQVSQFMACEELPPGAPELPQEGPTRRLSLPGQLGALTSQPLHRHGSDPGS
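U2OS cells transduced with wild-type KCNH2 virus are loaded with FluxOr dye for 45 min, and thallium flux is measured in kinetic reads before and after stimulation buffer. Rate constants are normalized to DMSO controls.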
TRHR agonist = activates the human TRH receptor | P34981 | TRHR cells, calcium flux fluo-8, FDSS agonist mode | activation, % at 2 µM | 0.18% of 360,000 active; in the data active = activation above about 30%; note: 0% is about no effect
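In this calcium-flux screen, cells bearing human TRHR are dye-loaded with fluo-8, baselined for 10 cycles, then exposed to library compounds; positive kinetic calcium responses during the agonist phase mark hits, with TRH as control.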
* marks the source's active call; other numbers are inactive results; ? = inconclusive; / = no result shown.

SMILES | TRHR PAM | TRPML1 inh | KCNH2 3.1 inh | TRPML1 agonist | hERG WT inh | TRHR agonist
O=C(CN1CCN(S(=O)(=O)N2CCCCCC2)CC1)Nc1ccc(Br)cc1 | -2 | 12 | ? | 1 | -101* | 0
Oc1ccc(Nc2nc(N3CCCC3)c3ccccc3n2)cc1 | -1 | -11 | -87* | -1 | -1 | -1
CSc1ccccc1C(=O)C1CCCN(Cc2c(C)n(C)n(-c3ccccc3)c2=O)C1 (centres undefined) | 1 | -8 | -188* | 1 | -150* | 1
CCSc1ccc2c(c1)N(CCCN1CCN(C)CC1)c1ccccc1S2 | 4 | 67 | -73* | 9 | 32 | 1
COc1ccc(Cl)cc1Cn1c(C)c(C(=O)NCc2ccc3c(c2)OCCO3)sc1=O | / | / | / | 5 | / | /
CC(C)(C)C1CCC(CN2C(Nc3ccccc3)=NC[C@@H]2Cc2ccccc2)CC1 (some centres undefined) | / | 0 | / | 1 | / | /
COc1cc2nc(N3CCCCC3)nc(NC3CCN(Cc4ccccc4)CC3)c2cc1OC | / | / | / | 0 | / | /
Cc1ccc(S(=O)(=O)Nc2cc3c(cc2N2CCOCC2)n(C)c(=O)n3C)c(C)c1 | 4 | 17 | / | 0 | / | 0
O=C1c2ccccc2C(=O)N1CCSC(=S)N1CCOCC1 | 41* | -18 | 15 | 0 | -11 | 0
O=[N+]([O-])c1ccc(S(=O)(=O)Nc2nc3ccccc3nc2Nc2ccccc2)cc1 | -5 | 0 | -7 | 52* | -16 | 0
CCN1C(Nc2ccccc2)=NC[C@@H]1Cc1ccccc1 | -3 | -7 | -109* | 1 | -15 | 2
CC(=O)c1c(C)[nH]c(C(=O)COC(=O)Cc2ccccc2F)c1C | / | -10 | 2 | 1 | 2 | /
Cc1cc(C)cc(OCC(=O)Nc2ccc(-c3nc4ccccc4o3)cc2)c1 | -4 | 11 | / | 4 | / | 2
COc1ccccc1CCN1C(=S)NC(C)(C)CC1(C)O (centres undefined) | 8 | 8 | 3 | 2 | 0 | -1
COC(=O)c1ccc(NC(=O)c2ccc3nc(C)sc3c2)cc1 | -2 | -15 | 5 | 0 | -14 | -1
CCOc1ccc(CN(C)CC(=O)NCc2ccc(F)cc2)cc1 | -16 | -5 | -103* | 2 | ? | 0
COc1ccc(OC)c(NS(=O)(=O)c2ccc(N3CCCC3=O)cc2)c1 | 34* | -11 | -2 | 0 | 3 | 0
O=C(NCCS(=O)(=O)c1ccc(Cl)cc1)c1ccc(F)cc1 | 1 | 5 | 7 | 0 | 1 | -1
O=C(Nc1cc([N+](=O)[O-])ccc1O)c1ccc2c(c1)C(=O)N(Cc1ccco1)C2=O | 39* | -11 | -4 | 0 | 4 | 0
COc1ccc(/C(C)=N\NC(=O)CSc2nnc(C)s2)cc1 | -3 | -11 | 4 | 1 | 1 | 0
C[C@@H]1CCCCO[C@@H](CN(C)C(=O)CCCN(C)C)[C@@H](C)CN([C@H](C)CO)C(=O)c2cc(N(C)C)ccc2O1 | / | 13 | / | 0 | / | /
CC(C)c1ccc(NC(=O)Cn2cc(S(=O)(=O)N3CCN(c4ccccc4F)CC3)c3ccccc3c2=O)cc1 | -6 | -1 | / | 0 | / | 0
CCn1cc(Cl)c(C(=O)Nc2ccc3c(c2)OCCO3)n1 | 38* | 3 | 13 | 0 | -2 | 0
Cc1ccc(C)c(S(=O)(=O)Nc2nc3ccc(S(N)(=O)=O)cc3s2)c1 | 41* | 7 | -12 | 2 | 7 | 0
Cc1cccc(N(CC(=O)N2CCN(c3ccccc3F)CC2)S(C)(=O)=O)c1 | -9 | -5 | -85* | 0 | -2 | 0
SMILES | TRHR PAM | TRPML1 inh | KCNH2 3.1 inh | TRPML1 agonist | hERG WT inh | TRHR agonist
Nc1cccc2c1C(=O)N(C(=O)/C=C/c1cccc(F)c1)C2=O | 31* | 1 | 3 | 0 | 8 | 0
CC(=O)Nc1c(F)cc(Br)cc1F | -2 | -6 | -95* | 0 | 2 | 0
C[C@H](CO)N1C[C@H](C)[C@@H](CN(C)Cc2ccc(Oc3ccccc3)cc2)Oc2ccc(NC(=O)Cn3cnnn3)cc2C1=O | / | 19 | 10 | 0 | -273* | /
O=C(NCCc1ccccc1)Nc1nnc([C@@H]2C[C@H](O)[C@@H](CO)O2)s1 | / | / | / | -1 | / | /
CCCCNC(=O)c1[nH]c2ccccc2c1Sc1ccc(C)cc1 | 0 | 11 | / | 0 | / | -1
CCCN(C(=O)c1cc2c(Cl)nc3ccccc3c2s1)c1cccc(C)c1 | 40* | 31 | / | 1 | / | 1
CCCCn1c(C)cc2c(c1=O)C1O[C@](c3ccsc3)(Cc3ccccc31)O2 | 33* | / | / | / | / | 0
O=C(CSc1nnc(-c2cccc(Br)c2)o1)N1CCOCC1 | 31* | -2 | 29 | 0 | 4 | -1
COc1cc(NC(=O)CN2CCCCCC2)cc(OC)c1 | -3 | 19 | -10 | 0 | -2 | 1
OC(CCCN1CCCCC1)(c1ccccc1)c1ccc(C(F)(F)F)cc1 (centres undefined) | / | -7 | -73* | 0 | 2 | /
O=C(CNC(=O)c1ccncc1)OC(C(=O)Nc1cc(C(F)(F)F)ccc1Cl)c1ccccc1 (centres undefined) | 3 | / | / | / | / | 1
CC1=C(C(=O)N2CCN(c3cccc(Cl)c3)CC2)C2(CCCCC2)OC1=O | 1 | -1 | / | -1 | / | 0
O=C(COC(=O)c1ccc(Cl)nc1)Nc1ccc(N2CCCCC2)cc1 | / | -2 | 27 | -1 | -12 | /
Nc1ccc(-c2c3ccc(=O)cc-3oc3cc(O)ccc23)c(C(=O)O)c1 | 19 | -2 | -13 | 84* | -13 | -1
CCC1=C(NCc2ccccc2)COC1=O | / | 11 | 12 | 0 | 9 | /
NS(=O)(=O)c1ccc(CCNC(=O)C2CCCN2S(=O)(=O)c2cccc3nsnc23)cc1 (centres undefined) | 32* | -30 | 9 | 0 | 11 | 0
Cc1ccccc1OCC(O)Cn1c(=N)n(Cc2ccccc2)c2ccccc21 (centres undefined) | 13 | 0 | ? | 1 | -2 | 2
O=S(=O)(NCCN1CCOCC1)c1cc(Cl)c(Cl)cc1Cl | -12 | 0 | -14 | 0 | 4 | 1
CC1(C)OC(=O)C(=CNNc2c(Cl)cc(Cl)cc2Cl)C(=O)O1 | 31* | 27 | -7 | 0 | 6 | -1
O=C(Nc1ccccc1)c1ccc(-c2ccccc2Cl)o1 | 22 | -2 | / | 0 | / | 0
O=C(c1ccco1)N1CCN(C(=O)C2CC(=O)N(c3ccc(Cl)cc3)C2)CC1 (centres undefined) | 1 | 39 | -95* | 1 | -12 | -1
Cc1ccc(C(=O)COC(=O)CNC(=O)CNC(=O)c2ccc(C)cc2)cc1 | 4 | -10 | -85* | 0 | -1 | 0

Compound activity as filed in PubChem BioAssay.
